Results filed as inconclusive are left out. The source made the active and inactive calls. How the source made its calls: active means hit-call score of the fitted dose curve at least 0.9, where 1 is the maximum; inconclusive means response in the unintended direction; inactive means score below 0.9.
molecular target: human Serotonin, 5-Hydroxytryptamine Receptor 3 (5HT3), HTR3A (gene 3359) (UniProt P46098); assay: NVS_LGIC_h5HT3: NovaScreen (NVS) Ligand-Gated Ion Channel Assay for human Serotonin, 5-Hydroxytryptamine Receptor 3 (5HT3) (AID 2283325)
Sequence (P46098 whole entry, looked up): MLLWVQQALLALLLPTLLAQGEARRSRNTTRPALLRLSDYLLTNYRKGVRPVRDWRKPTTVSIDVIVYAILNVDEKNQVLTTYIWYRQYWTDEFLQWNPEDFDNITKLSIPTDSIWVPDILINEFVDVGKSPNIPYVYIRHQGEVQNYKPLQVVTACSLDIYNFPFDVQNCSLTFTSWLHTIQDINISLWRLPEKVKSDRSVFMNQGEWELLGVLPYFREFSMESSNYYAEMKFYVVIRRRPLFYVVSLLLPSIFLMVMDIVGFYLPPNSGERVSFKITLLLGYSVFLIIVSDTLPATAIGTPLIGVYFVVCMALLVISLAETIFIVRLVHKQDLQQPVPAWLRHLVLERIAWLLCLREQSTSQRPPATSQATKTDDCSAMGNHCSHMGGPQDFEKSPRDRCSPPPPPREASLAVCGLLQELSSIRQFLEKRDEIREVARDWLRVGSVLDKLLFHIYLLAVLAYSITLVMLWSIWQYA
Protocol: NVS_LGIC_h5HT3 is a biochemical, single-readout assay that uses extracted gene-proteins from HEK293 in a cell-free assay. Measurements were taken 1 hour after chemical dosing in a 96-well plate.NVS_LGIC_h5HT3 is one of one assay component(s) measured or calculated from the NVS_LGIC_h5HT3 assay. It is designed to make measurements of radioligand binding, a form of binding reporter, as detected with scintillation counting signals by Filter-based radiodetection technology.Data from the assay component NVS_LGIC_h5HT3 was analyzed into 1 assay endpoint. This assay endpoint, NVS_LGIC_h5HT3, was analyzed in the positive analysis fitting direction relative to DMSO as the negative control and baseline of activity. Using a type of binding reporter, loss-of-signal activity can be used to understand changes in the binding as they relate to the gene HTR3A. Furthermore, this assay endpoint can be referred to as a primary readout, because the performed assay has only produced 1 assay endpoint. To generalize the intended target to other relatable targets, this assay endpoint is annotated to the ion channel intended target family, where the subfamily is ligand-gated ion channel.
Binding assays used specific radioligands (tritiated, iodinated) with non-radioactive competitive displacement ligands in agonist or antagonist protocols (as indicated) and various reference compounds and inhibitors to titrate specific binding to receptors and transporters. Most enzyme assays (CYPs, kinases, phosphatases, proteases, HDACs) used recombinant protein and specific substrates (fluorescence mostly, some colorimetric and radioactive) and inhibitors, followed by a biochemical separation of substrate and product. All assays for the biochemical HTS were initially run in duplicate at a single concentration (10 uM for CYP450 assays and 25 uM for all others). Assay-chemical combinations meeting a pre-defined threshold (e.g., 30% inhibition and other criteria defined below) were then run in singleton concentration-response format with maximum concentration of 20 uM for CYPs and 50 uM for all others. Each assay was run with positive and negative controls, and concurrent controls on every plate. The follow-up (secondary) screen tested active chemical-pairs in concentration series, as well as a few additional assays not tested in the primary screen, some selected negative inactives, and several cases re-run in the concentration series for confirmatory purposes.

SMILES	AC50	outcome
COc1cc(S(=O)(=O)O)c(C)cc1N=Nc1c(O)ccc2cc(S(=O)(=O)O)ccc12	32.8 µM (active)	
COc1cc(C=O)ccc1O	15 µM (active)	
NCC1(Cc2noc(=O)[nH]2)CCCCC1		inactive
Oc1ccc2c(c1)OC[C@@H](N1CCC(O)(c3ccc(F)cc3)CC1)[C@H]2O		inactive
Cc1ccc(Cl)cc1	7.56 µM (active)	
CCCCCCCCCCCC(=O)OC		inactive
CCOc1ccc2c(c1)C(C)=CC(C)(C)N2		inactive
CCCCCCCCCCCCCCCC		inactive
CNCc1cc(F)ccc1Oc1ccc(Cl)c(Cl)c1		inactive
O=C(OCCCCCOC(=O)c1ccccc1)c1ccccc1	0.0428 µM (active)	

Reference: PubChem BioAssay (EPA / NIEHS)
